The results in this text go back to the supplement of paper PMC10849652.

Of roughly 8,800 targets only a part is listed; those with a hit were picked by preference. About 0.5% of all pairs of compound and target were hits. Unmarked numbers belong to inactive results.

Chain of UniProt P01116 (P01116 whole entry, looked up): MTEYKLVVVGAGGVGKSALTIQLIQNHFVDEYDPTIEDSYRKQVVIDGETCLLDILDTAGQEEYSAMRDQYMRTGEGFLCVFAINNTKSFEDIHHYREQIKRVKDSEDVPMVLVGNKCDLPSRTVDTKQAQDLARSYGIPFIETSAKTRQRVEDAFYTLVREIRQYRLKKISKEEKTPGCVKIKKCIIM
Chain of UniProt Q9BVG8 (Q9BVG8 whole entry, looked up): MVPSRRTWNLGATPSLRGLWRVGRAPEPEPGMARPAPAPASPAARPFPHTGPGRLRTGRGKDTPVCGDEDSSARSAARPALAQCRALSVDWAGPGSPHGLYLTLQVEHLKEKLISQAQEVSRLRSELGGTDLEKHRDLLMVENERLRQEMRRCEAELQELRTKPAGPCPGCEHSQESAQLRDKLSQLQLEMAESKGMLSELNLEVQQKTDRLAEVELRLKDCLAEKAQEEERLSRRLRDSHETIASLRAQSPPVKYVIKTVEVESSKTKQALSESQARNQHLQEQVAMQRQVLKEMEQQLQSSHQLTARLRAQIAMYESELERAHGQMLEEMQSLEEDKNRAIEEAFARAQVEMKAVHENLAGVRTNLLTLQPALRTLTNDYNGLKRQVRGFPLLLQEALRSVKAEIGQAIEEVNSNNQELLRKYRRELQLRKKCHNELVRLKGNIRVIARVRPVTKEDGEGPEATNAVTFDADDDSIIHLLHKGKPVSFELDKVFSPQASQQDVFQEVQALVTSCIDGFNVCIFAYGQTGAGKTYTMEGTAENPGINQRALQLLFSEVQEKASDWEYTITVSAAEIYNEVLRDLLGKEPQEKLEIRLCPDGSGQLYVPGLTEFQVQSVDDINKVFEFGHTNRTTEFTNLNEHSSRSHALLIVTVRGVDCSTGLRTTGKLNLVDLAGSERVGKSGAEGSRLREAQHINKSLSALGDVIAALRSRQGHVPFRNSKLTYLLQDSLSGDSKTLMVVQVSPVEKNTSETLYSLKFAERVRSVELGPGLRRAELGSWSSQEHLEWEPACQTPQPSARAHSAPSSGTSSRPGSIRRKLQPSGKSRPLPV
Chain of UniProt Q8TC05 (Q8TC05 whole entry, looked up): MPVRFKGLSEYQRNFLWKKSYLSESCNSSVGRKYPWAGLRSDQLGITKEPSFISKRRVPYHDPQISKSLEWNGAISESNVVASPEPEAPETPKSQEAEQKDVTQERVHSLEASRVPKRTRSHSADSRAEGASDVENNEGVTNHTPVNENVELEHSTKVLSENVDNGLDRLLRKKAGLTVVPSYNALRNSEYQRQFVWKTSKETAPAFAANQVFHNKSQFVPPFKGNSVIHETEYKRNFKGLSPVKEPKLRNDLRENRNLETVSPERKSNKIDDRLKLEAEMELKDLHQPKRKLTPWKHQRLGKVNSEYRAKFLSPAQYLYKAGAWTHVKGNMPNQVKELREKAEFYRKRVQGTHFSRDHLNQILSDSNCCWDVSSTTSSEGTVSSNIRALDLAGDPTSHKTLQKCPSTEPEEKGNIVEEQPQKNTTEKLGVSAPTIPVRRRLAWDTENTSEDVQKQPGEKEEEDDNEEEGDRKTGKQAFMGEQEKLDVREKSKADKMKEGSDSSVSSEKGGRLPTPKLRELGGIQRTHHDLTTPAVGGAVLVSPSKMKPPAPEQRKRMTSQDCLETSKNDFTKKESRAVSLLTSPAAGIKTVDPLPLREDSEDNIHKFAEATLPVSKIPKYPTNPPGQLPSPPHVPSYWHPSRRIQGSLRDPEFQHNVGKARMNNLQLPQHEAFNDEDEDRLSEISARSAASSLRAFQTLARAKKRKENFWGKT
Chain of UniProt O75970 (O75970 whole entry, looked up): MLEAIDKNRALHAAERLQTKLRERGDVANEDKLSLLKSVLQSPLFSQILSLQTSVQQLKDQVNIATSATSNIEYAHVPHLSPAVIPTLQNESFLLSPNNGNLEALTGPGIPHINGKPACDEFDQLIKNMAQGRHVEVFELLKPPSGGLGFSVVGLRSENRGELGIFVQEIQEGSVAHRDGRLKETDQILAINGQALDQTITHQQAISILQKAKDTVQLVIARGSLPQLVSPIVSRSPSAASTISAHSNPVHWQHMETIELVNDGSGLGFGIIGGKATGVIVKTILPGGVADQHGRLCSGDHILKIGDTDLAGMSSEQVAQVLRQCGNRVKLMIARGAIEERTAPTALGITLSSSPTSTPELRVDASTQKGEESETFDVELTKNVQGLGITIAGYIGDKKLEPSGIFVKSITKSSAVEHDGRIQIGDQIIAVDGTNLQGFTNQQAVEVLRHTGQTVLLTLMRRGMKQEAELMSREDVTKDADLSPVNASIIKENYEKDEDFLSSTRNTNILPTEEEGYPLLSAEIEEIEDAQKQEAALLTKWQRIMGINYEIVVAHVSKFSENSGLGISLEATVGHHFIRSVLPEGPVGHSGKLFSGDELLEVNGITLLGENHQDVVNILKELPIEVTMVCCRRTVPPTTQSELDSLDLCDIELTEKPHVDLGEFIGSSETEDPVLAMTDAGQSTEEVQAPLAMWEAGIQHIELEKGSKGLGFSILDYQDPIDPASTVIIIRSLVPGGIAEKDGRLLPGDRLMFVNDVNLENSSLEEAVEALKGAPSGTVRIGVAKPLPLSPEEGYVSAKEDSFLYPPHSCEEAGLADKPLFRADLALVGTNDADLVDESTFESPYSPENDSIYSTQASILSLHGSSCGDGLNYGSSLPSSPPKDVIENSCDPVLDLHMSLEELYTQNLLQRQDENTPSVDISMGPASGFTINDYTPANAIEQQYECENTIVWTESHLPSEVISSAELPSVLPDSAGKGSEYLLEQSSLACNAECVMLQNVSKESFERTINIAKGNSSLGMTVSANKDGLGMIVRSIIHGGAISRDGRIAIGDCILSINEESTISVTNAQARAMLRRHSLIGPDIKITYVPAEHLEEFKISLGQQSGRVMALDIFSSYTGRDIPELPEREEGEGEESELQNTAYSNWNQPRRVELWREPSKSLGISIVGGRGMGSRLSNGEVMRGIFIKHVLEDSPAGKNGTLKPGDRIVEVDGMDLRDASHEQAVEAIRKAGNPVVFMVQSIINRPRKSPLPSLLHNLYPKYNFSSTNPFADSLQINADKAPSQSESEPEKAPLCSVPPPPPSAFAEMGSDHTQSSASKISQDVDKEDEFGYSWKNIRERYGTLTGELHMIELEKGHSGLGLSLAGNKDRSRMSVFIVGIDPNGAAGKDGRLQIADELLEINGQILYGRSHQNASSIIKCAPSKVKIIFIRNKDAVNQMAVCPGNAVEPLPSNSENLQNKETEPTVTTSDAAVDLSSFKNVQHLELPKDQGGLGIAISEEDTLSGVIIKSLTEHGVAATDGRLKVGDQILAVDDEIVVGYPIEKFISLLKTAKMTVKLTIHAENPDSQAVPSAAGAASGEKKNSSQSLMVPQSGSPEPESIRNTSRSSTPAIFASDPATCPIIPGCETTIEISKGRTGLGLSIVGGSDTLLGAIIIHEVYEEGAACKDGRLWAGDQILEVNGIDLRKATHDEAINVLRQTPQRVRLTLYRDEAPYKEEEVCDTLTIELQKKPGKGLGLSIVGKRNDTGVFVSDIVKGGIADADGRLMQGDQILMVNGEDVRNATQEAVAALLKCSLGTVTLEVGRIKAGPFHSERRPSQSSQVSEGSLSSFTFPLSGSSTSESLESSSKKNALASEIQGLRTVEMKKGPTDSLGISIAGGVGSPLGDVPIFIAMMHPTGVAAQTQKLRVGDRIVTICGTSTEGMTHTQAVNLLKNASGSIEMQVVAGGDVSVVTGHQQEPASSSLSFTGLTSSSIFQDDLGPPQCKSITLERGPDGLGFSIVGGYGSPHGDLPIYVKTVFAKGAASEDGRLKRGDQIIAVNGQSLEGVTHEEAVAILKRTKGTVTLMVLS
Chain of UniProt Q5T3J3 (Q5T3J3 whole entry, looked up): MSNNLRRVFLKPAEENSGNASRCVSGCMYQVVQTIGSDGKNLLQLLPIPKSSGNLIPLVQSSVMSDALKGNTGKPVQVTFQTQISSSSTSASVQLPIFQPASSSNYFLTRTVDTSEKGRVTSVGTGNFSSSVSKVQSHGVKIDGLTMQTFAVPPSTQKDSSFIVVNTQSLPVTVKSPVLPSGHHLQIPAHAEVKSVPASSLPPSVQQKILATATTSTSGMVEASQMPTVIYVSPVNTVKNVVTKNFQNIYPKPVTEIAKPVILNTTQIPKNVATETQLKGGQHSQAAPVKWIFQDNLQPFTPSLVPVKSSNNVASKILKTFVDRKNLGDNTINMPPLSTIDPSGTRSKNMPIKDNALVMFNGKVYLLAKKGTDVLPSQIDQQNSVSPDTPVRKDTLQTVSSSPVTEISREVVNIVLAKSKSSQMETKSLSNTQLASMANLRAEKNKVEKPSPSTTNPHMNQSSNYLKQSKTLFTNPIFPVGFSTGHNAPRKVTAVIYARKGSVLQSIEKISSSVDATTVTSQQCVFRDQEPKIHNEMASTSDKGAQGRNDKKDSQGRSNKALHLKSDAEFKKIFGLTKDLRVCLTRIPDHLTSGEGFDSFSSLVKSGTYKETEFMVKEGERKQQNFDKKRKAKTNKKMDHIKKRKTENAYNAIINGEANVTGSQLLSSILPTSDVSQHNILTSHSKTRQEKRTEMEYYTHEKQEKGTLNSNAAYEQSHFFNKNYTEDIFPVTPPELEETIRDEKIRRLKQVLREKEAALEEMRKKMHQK
Chain of UniProt P83369 (P83369 whole entry, looked up): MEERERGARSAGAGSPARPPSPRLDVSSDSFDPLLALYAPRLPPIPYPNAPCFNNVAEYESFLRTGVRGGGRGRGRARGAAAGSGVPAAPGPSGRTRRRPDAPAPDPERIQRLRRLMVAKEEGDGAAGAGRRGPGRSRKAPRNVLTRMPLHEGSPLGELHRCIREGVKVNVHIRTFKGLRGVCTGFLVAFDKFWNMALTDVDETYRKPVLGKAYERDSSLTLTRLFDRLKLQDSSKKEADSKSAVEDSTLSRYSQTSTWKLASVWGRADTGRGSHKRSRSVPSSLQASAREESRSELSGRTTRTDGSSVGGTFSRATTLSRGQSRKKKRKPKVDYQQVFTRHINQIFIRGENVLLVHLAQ
Chain of UniProt Q16553 (Q16553 whole entry, looked up): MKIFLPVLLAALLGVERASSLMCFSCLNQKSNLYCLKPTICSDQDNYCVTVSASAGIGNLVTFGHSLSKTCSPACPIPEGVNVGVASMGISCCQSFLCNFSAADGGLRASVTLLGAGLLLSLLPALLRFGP

Compound in the first test: C#Cc1cccc(Nc2ncnc3cc(OCCOC)c(OCCOC)cc23)c1 [erlotinib]
The test is described as follows: log2 fold change, soluble protein after heating vs DMSO (PISA); higher = thermal stabilisation; K562 lysate, 10 uM; active = over 0.2 and 3.5 SD of the protein, either way, in both replicates (recomputed). The essentials: (§1)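 The values are log-two fold changes in thermal stability compared with solvent controls and come from duplicates. They were obtained by TMTpro 16plex LC-MS/MS, with channel sums equalised, on the supernatant after 21,000xg for 90 min. That supernatant came from crude K562 extract at 1 mg/mL protein treated with 10 μM compound for 30 min, heated for 3 min across 48°C-58°C, pooled and brought to 0.5% NP-40 at 4°C.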
As for MPDZ (UniProt O75970), the log2 fold change is -0.017. Same read-out and setting: the figure for KIF3C (UniProt O14782) is 0.389; for MRPL22 (UniProt Q9NWU5) it is -0.424 (active); for LRIF1 (UniProt Q5T3J3) it is -0.015.

As to MCUB (UniProt Q9NWR8), the log2 fold change was 0.048. The same measure, in the same setting: the figure for MEGF8 (UniProt Q7Z7M0) is 0.045; for MAN2B2 (UniProt Q9Y2E5) it is 0.006; for MRPL27 (UniProt Q9P0M9) it is -0.072. Same read-out and setting: the figure for LGALS3BP (UniProt Q08380) is -0.154; for KRAS (UniProt P01116) it is -0.112; for MDM1 (UniProt Q8TC05) it is -0.018. Still for that read-out and setting: the figure for LEPROT (UniProt O15243) is 0.176; for LYN isoform 2 (UniProt P07948) it is -0.161. For the target MED28 (UniProt Q9H204), the log2 fold change was 0.057. Still for that read-out and setting: the value for MRPL30 isoform 2 (UniProt Q8TCC3) was -0.004; that for KRAS isoform 2 (UniProt P01116) was -0.038; that for METTL21A (UniProt Q8WXB1) was -0.074. Turning to MAPK7 (UniProt Q13164), the log2 fold change is -0.1.

With MED25 isoform 3 (UniProt Q71SY5), the log2 fold change was 0.092. On the same count and under the same terms, the figure for MAP4K4 isoform 6 (UniProt O95819) is 0.006; for KIFC3 isoform 6 (UniProt Q9BVG8) it is 0.091; for MME (UniProt P08473) it is 0.

LSM11 (UniProt P83369): the log2 fold change was 0.104.

Take MAPKAP1 (UniProt Q9BPZ7): the log2 fold change is -0.091. Consider KMT2B (UniProt Q9UMN6), for which the log2 fold change is -0.494. The same measure, in the same setting: the figure for MRC2 (UniProt Q9UBG0) is -0.225; for KLC1 isoform 10 (UniProt Q07866) it is 0.071. The same measure, in the same setting: the figure for KIF21A (UniProt H0YI78) is -0.064.

Compound in a further test: C/C(=N\NC(=O)C1=CC(=CC=C1)S(=O)(=O)N2CCOCC2)/C3=C(C=CC(=C3)Cl)O
Described as above. In short, it runs like this: as §1
In the case of MPDZ (UniProt O75970), the log2 fold change was -0.061. The same measure, in the same setting: the value for KIF3C (UniProt O14782) was 0.05; that for LRIF1 (UniProt Q5T3J3) was 0.11; that for MAP3K6 (UniProt O95382) was 0.05. Same read-out and setting: the figure for LRRIQ1 (UniProt Q96JM4) is 0.038; for LRPPRC (UniProt H7C3W8) it is -0.13; for LGALS3BP (UniProt Q08380) it is 0.293. The same measure, in the same setting: the value for KRAS (UniProt P01116) was 0.033. Consider MDM1 (UniProt Q8TC05), for which the log2 fold change is -0.105. On the same count and under the same terms, the value for LIMK1 (UniProt P53667) was 0.114; that for LRRC7 (UniProt Q96NW7) was 0.042.

On to LRP1 (UniProt Q07954), for which the log2 fold change was 0.266. The same measure, in the same setting: the figure for LRRC9 (UniProt Q6ZRR7) is -0.037.

As for LY6E (UniProt Q16553), the log2 fold change is -0.095. On the same count and under the same terms, the figure for MEX3A (UniProt A1L020) is 0.108; for KIFC3 isoform 6 (UniProt Q9BVG8) it is 0.069; for LSM11 (UniProt P83369) it is 0.262.
